Conditions in all cases: concentration: 1 μM, replicates: in singlicate; n = 1
Experiment [1] relates to T1, GRK3.
T1 construct: gene ADRBK2

For experiment [2], the system named is GRK4.
For experiment [3], the system named is GRK7.
In experiment [4] the test system is GSK3A.
Experiment [5] relates to GSK3B.
The test system of experiment [6] is T2, HASPIN.
T2 construct: gene GSG2

For experiment [7], the system named is HCK.
The subject of experiment [8] is HIPK1.
Experiment [9] relates to HIPK2.
Experiment [10] concerns HIPK3.
The subject of experiment [11] is HIPK4.
Experiment [12] has as its system HPK1.
Experiment [13] relates to HUNK.
Experiment [14] deals with ICK.
The test system of experiment [15] is IGF1R.
Experiment [16] relates to T3, IKK-alpha.
T3 construct: gene CHUK

In experiment [17] the test system is T4, IKK-beta.
T4 construct: gene IKBKB

For experiment [18], the system named is T5, IKK-epsilon.
T5 construct: gene IKBKE

For experiment [19], the system named is INSRR.
Experiment [20] relates to INSR.
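Further: KINOMEscan kinase panel screen.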

Regarding `Cc1ccccc1Cn1ccn2c(=O)cc(N3CCOCC3)nc12` [GSK2269905], the “%Inh” value came to 26% in [1]; 0% in [2]; 0% in experiment [3]; 2% in experiment [4]; 15% in experiment [5]; 0% in experiment [6]. For the same compound, the “%Inh” value in experiment [7] is given as 0%; in [8], 0%; in experiment [9] it was 0%; in experiment [10] it was 9%; in experiment [11] it was 0%; in [12], 32%. Moreover, the “%Inh” value in experiment [13] was found to be 7%; in experiment [14] it was 0%; in experiment [15], 2%; in experiment [16], 0%; in experiment [17], 12%; in experiment [18], 0%. Also, the “%Inh” value in experiment [19] came out at 0%; in [20], 17%.
For the compound `Cc1ccc(NC(=O)Nc2ccccc2F)cc1-c1ccc(C(=O)Nc2ccncc2)cc1` [GSK1398477], the “%Inh” value in experiment [1] came out at 0%; in experiment [2], 30%; in [3], 0%; in [4] it was 25%; in [5], 3%; in experiment [6], 0%. Besides, the “%Inh” value turned out to be 0% in experiment [7]; 0% in experiment [8]; 0% in experiment [9]; 10% in experiment [10]; 0% in experiment [11]; 44% in [12]. Also, the “%Inh” value in [13] is given as 31%; in experiment [14], 18%; in experiment [15] it was 0%; in experiment [16], 0%; in experiment [17], 6%; in experiment [18] it was 19%. The “%Inh” value in [19] amounted to 11%; in experiment [20], 16%.
For `CNC(=O)c1ccc(C)c(-n2c(C)cc(OCc3ccc(F)cc3F)c(Br)c2=O)c1`, the “%Inh” value in [1] is 0%; in experiment [2], 2%; in experiment [3] it was 0%; in experiment [4] it was 0%; in [5], 0%; in [6], 18%. Moreover, the “%Inh” value in experiment [7], in experiment [8], in experiment [9], in experiment [10], in [11] and in [12] was 0% each time. Further, the “%Inh” value in experiment [13], in experiment [14], in experiment [15], in experiment [16], in experiment [17] and in experiment [18] was 0% each time. The figures for the “%Inh” value in [19] and in experiment [20] were 6% and 0%, respectively.
For the compound `Cn1cncc1-c1cc2c(Nc3ccc(OCc4ccccc4)cc3)ncnc2cn1` [GW281179], the “%Inh” value is given as 33% in experiment [1]; 0% in [2]; 0% in [3]; 8% in [4]; 11% in [5]; 0% in [6]. Moreover, the “%Inh” value is on record as 0% in [7]; 0% in [8]; 0% in [9]; 0% in [10]; 0% in experiment [11]; 25% in [12]. Also, the “%Inh” value in [13] was 8%; in experiment [14], 5%; in experiment [15], 4%; in experiment [16] it was 0%; in experiment [17], 6%; in experiment [18] it was 4%. The “%Inh” value was 0% in experiment [19] and 2% in experiment [20].
With `CSc1ccc(-c2nc3n(c2-c2ccncc2)CCC3)cc1` [SKF-105561], the “%Inh” value in [1] was determined as 28%; in experiment [2] it was 5%; in experiment [3], 0%; in experiment [4] it was 0%; in experiment [5] it was 20%; in experiment [6], 35%. For the same compound, the “%Inh” value is 7% in experiment [7]; 0% in experiment [8]; 0% in experiment [9]; 6% in experiment [10]; 2% in experiment [11]; 0% in experiment [12]. The “%Inh” value in [13] was determined as 21%; in experiment [14], 18%; in [15], 0%; in experiment [16], 5%; in experiment [17], 6%; in experiment [18], 12%. Besides, the “%Inh” value in [19] is reported as 0%; in experiment [20] it was 5%.
For the compound `CCn1c(-c2c(N)noc2C)nc2cnccc21` [SB-737856], the “%Inh” value in [1] turned out to be 42%; in experiment [2], 6%; in experiment [3], 0%; in experiment [4] it was 0%; in experiment [5], 2%; in [6], 0%. Further, the “%Inh” value worked out at 0% in experiment [7]; 0% in experiment [8]; 0% in experiment [9]; 0% in experiment [10]; 0% in experiment [11]; 41% in experiment [12]. Besides, the “%Inh” value in [13] is recorded as 0%; in experiment [14] it was 4%; in [15] it was 0%; in experiment [16], 7%; in experiment [17], 0%; in experiment [18], 0%. Besides, the “%Inh” value in experiment [19] and in experiment [20] was 0% in each case.
With `COc1ccc(-c2coc3ccc(-c4nnc(C)o4)cc23)cc1`, the “%Inh” value in experiment [1] was 0%; in experiment [2], 0%; in experiment [3], 0%; in experiment [4] it was 11%; in experiment [5] it was 0%; in experiment [6], 18%. Further, the “%Inh” value was found to be 0% in experiment [7]; 37% in experiment [8]; 0% in experiment [9]; 0% in experiment [10]; 8% in experiment [11]; 0% in experiment [12]. The “%Inh” value in experiment [13] worked out at 0%; in experiment [14] it was 0%; in experiment [15] it was 12%; in [16], 0%; in experiment [17], 0%; in [18], 0%. Besides, the “%Inh” value in [19] came out at 0%; in experiment [20], 14%.
As for `Cc1cccc2c(-c3ccncn3)c(-c3ccc(F)cc3)nn12` [GW515532], the “%Inh” value in experiment [1] came to 0%; in [2], 12%; in experiment [3], 0%; in [4], 1%; in [5], 0%; in experiment [6], 21%. The “%Inh” value in [7] is 0%; in experiment [8] it was 0%; in experiment [9] it was 0%; in experiment [10] it was 0%; in experiment [11] it was 8%; in experiment [12], 3%. Moreover, the “%Inh” value in experiment [13] was found to be 0%; in experiment [14] it was 9%; in experiment [15], 0%; in [16], 37%; in [17], 18%; in experiment [18], 0%. The “%Inh” value in experiment [19] worked out at 16%; in [20], 75%.
`COC(=O)c1cccc(NC(=O)NC2CCN(c3ccnc(Nc4ccc(OC)cc4)n3)C2)c1` (stereo not shown) [GSK1379746]: the “%Inh” value amounted to 43% in experiment [1]; 0% in experiment [2]; 0% in experiment [3]; 0% in experiment [4]; 12% in experiment [5]; 0% in experiment [6]. Besides, the “%Inh” value turned out to be 0% in experiment [7]; 0% in experiment [8]; 0% in experiment [9]; 0% in experiment [10]; 0% in experiment [11]; 41% in experiment [12]. Besides, the “%Inh” value is reported as 0% in [13]; 12% in [14]; 1% in [15]; 44% in experiment [16]; 18% in [17]; 29% in experiment [18]. Besides, the “%Inh” value in experiment [19] and in experiment [20] was 0% throughout.
Consider `CNCc1ccc2nc(NC(=O)c3ccc(C(C)(C)C)cc3)cn2c1`, for which the “%Inh” value in [1] worked out at 36%; in [2], 0%; in experiment [3] it was 10%; in experiment [4], 3%; in [5], 11%; in [6], 5%. In addition, the “%Inh” value in experiment [7] is given as 3%; in experiment [8], 17%; in [9], 13%; in experiment [10], 17%; in experiment [11] it was 5%; in experiment [12] it was 12%. The “%Inh” value was found to be 19% in [13]; 27% in experiment [14]; 0% in experiment [15]; 8% in experiment [16]; 6% in experiment [17]; 15% in experiment [18]. In addition, the “%Inh” value in [19] is given as 2%; in [20], 9%.
Consider `COC(=O)c1cccc(NC(=O)NC2CCN(c3ccnc(Nc4ccc(F)cc4)n3)C2)c1` (stereo not shown) [GSK1379725], for which the “%Inh” value in [1] turned out to be 38%; in [2] it was 0%; in experiment [3], 0%; in experiment [4], 0%; in [5] it was 0%; in [6], 0%. Besides, the “%Inh” value came to 0% in experiment [7]; 0% in [8]; 0% in [9]; 0% in experiment [10]; 0% in experiment [11]; 51% in experiment [12]. Besides, the “%Inh” value is listed as 0% in experiment [13]; 17% in [14]; 0% in [15]; 0% in experiment [16]; 5% in experiment [17]; 0% in experiment [18]. Further, the “%Inh” value in experiment [19] and in experiment [20] was 0% each time.

Values taken from paper PMC5540273 (PLoS ONE, 2017).
